# The supplement of paper PMC10037445
# In all, about 2,900 compounds were measured (“NF-kB SEAP reporter activity, fold change vs agonist alone”: median about 0.99, highest 2% from about 2.6 on). The sample as a whole holds a higher share of the highest values than the screen did.
# What was measured:
# RAW-Dual [1] = test: NF-kB SEAP reporter activity, fold change vs agonist alone; cytotoxicity flag (confluency mask): not cytotoxic; higher = enhanced NF-kB activity
# Outline: (§1)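 Reporter activity is given as fold change relative to agonist-alone wells. To measure it, 50 nL of library stock was pin-tooled onto RAW-Dual macrophages (50,000 cells/well, DMEM, 384-well plates), a PRR agonist followed 1 h later, and cells stayed at 37 °C, 5% CO2. Twenty hours on, supernatant was assayed for IRF (QuantiLuc luminescence) and NF-κB (QuantiBlue, 620 nm absorbance), and wells under 70% of agonist-control IncuCyte confluency in both mask sets were marked cytotoxic.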
# RAW-Dual [2] = test: NF-kB SEAP reporter activity, fold change vs agonist alone; higher = enhanced NF-kB activity; conditions: library stock concentration (final ~1000-fold dilution): 10 mM
# Outline: as §1
# RAW-Dual [3] = test: NF-kB SEAP reporter activity, fold change vs agonist alone; cytotoxicity flag (confluency mask): cytotoxic (confluency <70% of control); higher = enhanced NF-kB activity
# Outline: as §1
# [4] = agonist: ODN 1826 (TLR9) 0.5 ug/mL
# [5] = agonist: Pam2CSK4 (TLR2/6) 0.1 ug/mL
# [6] = agonist: Pam3CSK4 (TLR2/1) 0.1 ug/mL
# [7] = cytotoxicity flag (confluency mask): not cytotoxic, agonist: Imiquimod (TLR7) […]
# [8] = cytotoxicity flag (confluency mask): not cytotoxic, agonist: MPLA (TLR4) […]
# [9] = cytotoxicity flag (confluency mask): cytotoxic (confluency <70% of control), agonist: Imiquimod (TLR7) […]
# [10] = cytotoxicity flag (confluency mask): cytotoxic (confluency <70% of control), agonist: MPLA (TLR4) […]
smiles,measurement,setting,value
COc1ccc(-c2ccc3c(N4CCOCC4C)nc(N4CCOCC4C)nc3n2)cc1CO (configuration not stated) (library stock concentration (final ~1000-fold dilution): 10 mM),NF-kB SEAP reporter activity,RAW-Dual [1]; agonist: LPS (TLR4) 0.1 ug/mL,1.62
same,NF-kB SEAP reporter activity,RAW-Dual [1]; [4],1.12
same,NF-kB SEAP reporter activity,RAW-Dual [1]; [5],0.372
same,NF-kB SEAP reporter activity,RAW-Dual [1]; [6],0.555
COc1ccc(-c2ccc3c(N4CCOCC4C)nc(N4CCOCC4C)nc3n2)cc1CO (configuration not stated),NF-kB SEAP reporter activity,RAW-Dual [2]; [7],1.11
same,NF-kB SEAP reporter activity,RAW-Dual [2]; [8],1.53
Cc1cc(O)c(-c2ccc(C(C)CN(C)C)cc2)c2c1[nH]c(=O)c1sccc12.Cl.Cl (configuration not stated),NF-kB SEAP reporter activity,RAW-Dual [2]; [9],1.2
same,NF-kB SEAP reporter activity,RAW-Dual [2]; [10],1.37
Cc1cc(O)c(-c2ccc(C(C)CN(C)C)cc2)c2c1[nH]c(=O)c1sccc12.Cl.Cl (configuration not stated) (library stock concentration (final ~1000-fold dilution): 10 mM),NF-kB SEAP reporter activity,RAW-Dual [3]; agonist: LPS (TLR4) 0.1 ug/mL,0.764
same,NF-kB SEAP reporter activity,RAW-Dual [3]; [4],0.357
same,NF-kB SEAP reporter activity,RAW-Dual [3]; [5],0.311
same,NF-kB SEAP reporter activity,RAW-Dual [3]; [6],0.482
CC(N)C12CC3CC(CC(C3)C1)C2.Cl (configuration not stated),NF-kB SEAP reporter activity,RAW-Dual [2]; [8],1.06
CC(N)C12CC3CC(CC(C3)C1)C2.Cl (configuration not stated) (library stock concentration (final ~1000-fold dilution): 10 mM),NF-kB SEAP reporter activity,RAW-Dual [1]; agonist: LPS (TLR4) 0.1 ug/mL,1.15
same,NF-kB SEAP reporter activity,RAW-Dual [1]; [4],0.619
same,NF-kB SEAP reporter activity,RAW-Dual [1]; [5],1.24
same,NF-kB SEAP reporter activity,RAW-Dual [1]; [6],0.847
O=C(Cn1nnc(-c2ccncc2)c1-c1ccccc1)Nc1ccc(-c2ccccc2)cn1 (library stock concentration (final ~1000-fold dilution): 10 mM),NF-kB SEAP reporter activity,RAW-Dual [1]; agonist: LPS (TLR4) 0.1 ug/mL,1.06
same,NF-kB SEAP reporter activity,RAW-Dual [1]; [4],0.623
same,NF-kB SEAP reporter activity,RAW-Dual [1]; [5],0.34
same,NF-kB SEAP reporter activity,RAW-Dual [1]; [6],0.345
O=C(Cn1nnc(-c2ccncc2)c1-c1ccccc1)Nc1ccc(-c2ccccc2)cn1,NF-kB SEAP reporter activity,RAW-Dual [2]; [7],0.711
same,NF-kB SEAP reporter activity,RAW-Dual [2]; [8],0.961
COc1cc2c(cc1-c1c(C)noc1C)ncc1[nH]c(=O)n(C(C)c3ccccn3)c12 (configuration not stated),NF-kB SEAP reporter activity,RAW-Dual [2]; [9],2.61
same,NF-kB SEAP reporter activity,RAW-Dual [2]; [10],2.46
Cc1noc(C)c1-c1cnc2c(-c3ccc(C(=O)O)cc3)cn(C(C)c3ccccn3)c2c1 (configuration not stated) (library stock concentration (final ~1000-fold dilution): 10 mM),NF-kB SEAP reporter activity,RAW-Dual [1]; agonist: LPS (TLR4) 0.1 ug/mL,2.32
same,NF-kB SEAP reporter activity,RAW-Dual [1]; [4],1.73
same,NF-kB SEAP reporter activity,RAW-Dual [1]; [5],0.767
same,NF-kB SEAP reporter activity,RAW-Dual [1]; [6],2.09
Cc1noc(C)c1-c1ccc2[nH]c(=O)n3c2c1OCC3c1ccccn1 (configuration not stated),NF-kB SEAP reporter activity,RAW-Dual [2]; [7],1.5
same,NF-kB SEAP reporter activity,RAW-Dual [2]; [8],2.28
COc1cc2c(cc1-c1c(C)noc1C)ncc1[nH]c(=O)n(C(C)c3ccccn3)c12 (configuration not stated) (library stock concentration (final ~1000-fold dilution): 10 mM),NF-kB SEAP reporter activity,RAW-Dual [3]; agonist: LPS (TLR4) 0.1 ug/mL,4.87
same,NF-kB SEAP reporter activity,RAW-Dual [3]; [4],2.55
same,NF-kB SEAP reporter activity,RAW-Dual [3]; [5],0.529
same,NF-kB SEAP reporter activity,RAW-Dual [3]; [6],1.93
Cc1noc(C)c1-c1ccc2[nH]c(=O)n3c2c1OCC3c1ccccn1 (configuration not stated) (library stock concentration (final ~1000-fold dilution): 10 mM),NF-kB SEAP reporter activity,RAW-Dual [1]; agonist: LPS (TLR4) 0.1 ug/mL,1.61
same,NF-kB SEAP reporter activity,RAW-Dual [1]; [4],1.67
same,NF-kB SEAP reporter activity,RAW-Dual [1]; [5],0.501
same,NF-kB SEAP reporter activity,RAW-Dual [1]; [6],1.34
Cc1noc(C)c1-c1cnc2c(-c3ccc(C(=O)O)cc3)cn(C(C)c3ccccn3)c2c1 (configuration not stated),NF-kB SEAP reporter activity,RAW-Dual [2]; [7],1.59
same,NF-kB SEAP reporter activity,RAW-Dual [2]; [8],2.29
C=CC(=O)N1CCC(C2CCNc3c(C(N)=O)c(-c4ccc(Oc5ccccc5)cc4)nn32)CC1 (configuration not stated) (library stock concentration (final ~1000-fold dilution): 10 mM),NF-kB SEAP reporter activity,RAW-Dual [1]; agonist: LPS (TLR4) 0.1 ug/mL,0.708
same,NF-kB SEAP reporter activity,RAW-Dual [1]; [4],0.413
same,NF-kB SEAP reporter activity,RAW-Dual [1]; [5],0.25
same,NF-kB SEAP reporter activity,RAW-Dual [1]; [6],0.279
C=CC(=O)N1CCC(C2CCNc3c(C(N)=O)c(-c4ccc(Oc5ccccc5)cc4)nn32)CC1 (configuration not stated),NF-kB SEAP reporter activity,RAW-Dual [2]; [7],0.477
same,NF-kB SEAP reporter activity,RAW-Dual [2]; [8],0.541
